Calls of active or inactive are those of the source. Unless noted, no rule for the calls is given here.
Columns and labels:
[1] = compound effects on lung adenocarcinoma cell viability – A549, calcein-AM fluorescence, 48 h, basal, profiling panel (AID 1162); settings: higher = more signal; also: test concentration not given here
[2] = compound effects on differentiated 3T3-L1 adipocyte viability – cell-based, 3T3-L1 adipocytes, calcein-AM fluorescence, 48 h, basal, profiling panel (AID 1163); settings: 3T3-L1 adipocytes viability, higher = more signal; also: test concentration not given here
[3] = compound effects on hepatocellular carcinoma cell viability – HepG2, calcein-AM fluorescence, 48 h, basal, profiling panel (AID 1164); settings: higher = more signal; also: test concentration not given here
[4] = compound effects on multiple myeloma cell viability – MM1S, calcein-AM fluorescence, 48 h, basal, profiling panel (AID 1165); settings: higher = more signal;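 also: viability of MM1S multiple myeloma cells under basal unstimulated conditions; test concentration not given here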
[5] = calcein-AM signal in unstimulated myeloma cells – cell-based, calcein-AM fluorescence, 48 h, PK04 Diversity Set, profiling panel (AID 1166); settings: RPMI8226 myeloma viability, higher = more signal;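 also: cells grown under basal conditions without added stimulus; test concentration not given here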
[6] = JC-1 mitochondrial signal, unstimulated HepG2 cells – cell-based, JC-1 fluorescence, 24 h, 100 nL compound, profiling panel (AID 1167); settings: HepG2 mitochondrial potential, higher = more signal; also: test concentration not given here
[7] = JC-1 mitochondrial signal, unstimulated adipocytes – cell-based, JC-1 fluorescence, 3T3-L1 adipocytes, 24 h, 100 nL compound, profiling panel (AID 1168); settings: JC-1 mitochondrial fluorescence, higher = more signal, called active from +8 up or from −8 down; also: test concentration not given here
[8] = JC-1 mitochondrial signal, unstimulated myeloma cells – cell-based, JC-1 fluorescence, RPMI8226, 24 h, 100 nL compound, profiling panel (AID 1169); settings: JC-1 mitochondrial potential fluorescence, higher = more signal; also: test concentration not given here
[9] = JC-1 mitochondrial signal, unstimulated MM1S myeloma – cell-based, JC-1 fluorescence, 24 h, 100 nL compound, profiling panel (AID 1170); settings: MM1S mitochondrial potential, higher = more signal; also: test concentration not given here
[10] = resazurin metabolic signal in A549 cells – cell-based, resazurin fluorescence, 24 h, PK04 Diversity Set, profiling panel (AID 1171); settings: A549 viability, higher = more signal, called active from +8 up or from −8 down; also: test concentration not given here
[11] = resazurin metabolic signal in HepG2 cells – cell-based, resazurin fluorescence, 24 h, PK04 Diversity Set, profiling panel (AID 1172); settings: HepG2 viability, higher = more signal; also: test concentration not given here
[12] = budding yeast growth changes without added modifier – OD600, strain BY4716, 24 h, basal condition, primary screen (AID 1173); settings: S. cerevisiae BY4716 growth, OD600, 24 h; higher = more signal, called active from +8 up or from −8 down
[13] = viability profiling in MM1S myeloma cells – cell-based, resazurin fluorescence, basal, 24 h, PK04 Diversity Set, profiling panel (AID 1174); settings: higher = more signal, called active from +8 up or from −8 down; also: test concentration not given here
[14] = target: Dihydroorotate dehydrogenase (quinone), mitochondrial (Plasmodium falciparum (isolate 3D7)) (UniProt Q08210); test: inhibition of P. falciparum DHODH – biochemical, C-terminal His tag, absorbance 600 nm, primary screen (AID 1175); settings: PfDHODH enzyme, DCIP absorbance 600 nm; higher = more signal, called active from +8 up or from −8 down;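 also: recombinant parasite enzyme with a five histidine tag at its C terminus; test concentration not given here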
[15] = inhibition of PAO1 biofilm formation – strain PAO1, LB-PBS medium, absorbance 600 nm, primary screen (AID 1176); also: test concentration not given here; settings: P. aeruginosa PAO1 growth/biofilm, A600, 12 h; higher = more signal
[16] = growth modulation of vineyard yeast isolate – strain RM11-1a, OD600, basal, 24 h, primary screen (AID 1177);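 also: cultures grown under basal conditions with no added stressor; test concentration not given here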; settings: S. cerevisiae RM11-1a growth, OD600, 24 h; higher = more signal, called active from +8 up or from −8 down
[17] = growth of efflux-deficient E. coli DRC39 – strain DRC39, OD650, 24 h, E. coli filamentation inducers, primary screen (AID 1178);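 also: growth measured as culture turbidity by optical density at 650 nm; test concentration not given here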; settings: E. coli DRC39 acrAB, higher = more signal, called active from +8 up or from −8 down
[18] = growth of efflux-deficient E. coli DRC39 – strain DRC39, OD650, 48 h, E. coli filamentation inducers, primary screen (AID 1179);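 also: screen aims at cell division blockers that make cells filament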; settings: E. coli DRC39 delta-acrAB growth, higher = more signal, called active from +8 up or from −8 down
[19] = viability profiling in RPMI8226 myeloma cells – cell-based, resazurin fluorescence, basal, 24 h, PK04 Diversity Set, profiling panel (AID 1180); settings: higher = more signal;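 also: RPMI8826 multiple myeloma cell line at 5000 cells per well; test concentration not given here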
[20] = target: E3 ubiquitin-protein ligase XIAP (Homo sapiens) (UniProt P98170); test: small molecules binding XIAP protein – biophysical, small-molecule microarray, fluorescence 635 nm, primary screen (AID 1181); settings: higher = more signal;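 also: score merges 667 nm emission and signal to noise over triplicate slides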
Chain of E3 ubiquitin-protein ligase XIAP (Homo sapiens) (P98170 whole entry, looked up): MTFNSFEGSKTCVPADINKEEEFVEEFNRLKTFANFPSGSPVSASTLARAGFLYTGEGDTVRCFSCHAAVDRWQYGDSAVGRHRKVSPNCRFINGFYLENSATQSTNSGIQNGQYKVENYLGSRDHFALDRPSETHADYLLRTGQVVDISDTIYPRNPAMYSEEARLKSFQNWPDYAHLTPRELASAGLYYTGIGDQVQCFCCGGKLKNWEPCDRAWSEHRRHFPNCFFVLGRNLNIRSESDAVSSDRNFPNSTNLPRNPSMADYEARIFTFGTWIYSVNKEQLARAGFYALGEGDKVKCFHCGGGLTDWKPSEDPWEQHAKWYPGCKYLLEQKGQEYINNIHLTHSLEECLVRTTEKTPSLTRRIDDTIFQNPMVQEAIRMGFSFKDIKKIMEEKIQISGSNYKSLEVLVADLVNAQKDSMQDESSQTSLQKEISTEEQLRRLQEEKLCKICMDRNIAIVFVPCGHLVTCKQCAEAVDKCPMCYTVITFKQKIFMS

Chain of Dihydroorotate dehydrogenase (quinone), mitochondrial (Plasmodium falciparum (isolate 3D7)) (Q08210 whole entry, looked up): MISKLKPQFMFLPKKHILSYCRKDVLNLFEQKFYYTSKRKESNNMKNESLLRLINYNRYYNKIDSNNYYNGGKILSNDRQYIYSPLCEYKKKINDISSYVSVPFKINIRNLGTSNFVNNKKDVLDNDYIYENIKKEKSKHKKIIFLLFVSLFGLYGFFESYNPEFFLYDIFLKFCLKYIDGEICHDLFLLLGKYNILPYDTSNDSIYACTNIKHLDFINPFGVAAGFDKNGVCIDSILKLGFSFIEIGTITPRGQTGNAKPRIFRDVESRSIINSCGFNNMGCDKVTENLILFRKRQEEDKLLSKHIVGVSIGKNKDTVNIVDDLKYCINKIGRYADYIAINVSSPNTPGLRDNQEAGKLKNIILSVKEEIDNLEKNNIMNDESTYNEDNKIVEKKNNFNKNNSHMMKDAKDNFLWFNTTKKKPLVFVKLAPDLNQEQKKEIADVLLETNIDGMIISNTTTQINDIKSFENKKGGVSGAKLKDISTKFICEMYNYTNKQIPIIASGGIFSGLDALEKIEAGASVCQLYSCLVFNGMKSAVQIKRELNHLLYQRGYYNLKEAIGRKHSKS

Compound | z-score [1] | z-score [2] | z-score [3] | z-score [4] | z-score [5] | z-score [6] | z-score [7] | z-score [8] | z-score [9] | z-score [10] | z-score [11] | z-score [12] | z-score [13] | composite z-score [14] | z-score [15] | z-score [16] | z-score [17] | z-score [18] | z-score [19] | composite z-score [20]
CCOC(=O)C[C@H]1[C@H](OC(=O)c2ccccc2-c2ccccc2)[C@@H](NC(=O)c2ccc(-c3ccccc3)cc2)c2cc(OCCCO)ccc2N1C(=O)c1ccccc1 | 0.168 | 0.405 | 0.188 | 0.0425 | -0.602 | 1.5 | 0.247 (inactive) | -0.312 | -0.0178 | 0.0248 (inactive) | -0.607 | 0.579 (inactive) | 0.633 (inactive) | 1.03 (inactive) | -0.341 (inactive) | 1.61 (inactive) | 1.39 (inactive) | 0.53 (inactive) | 0.608 | -0.121
CC(C)(C)OC(=O)CC[C@]1(C(=O)NCC(O)CO)N=C(c2ccc(OCCCO)cc2)O[C@H]1c1ccccc1CN=[N+]=[N-] (stereo not given in full) | -1.22 | 0.351 | -0.504 | -1.1 | -1.44 | -1.02 | -0.484 (inactive) | 0.574 | 0.649 | -0.323 (inactive) | -0.206 | -0.694 (inactive) | -0.918 (inactive) | -0.59 (inactive) | 1.65 (inactive) | -0.591 (inactive) | -0.185 (inactive) | -0.659 (inactive) | -0.483 | 0.049
Oc1ccc2cc[n+](Cc3cccc(OC(F)(F)F)c3)cc2c1 | 0.609 | 0.128 | 0.577 | 0.683 | -0.592 | 0.303 | 0.339 (inactive) | 0.593 | -0.862 | -1.81 (inactive) | -0.975 | 0.236 (inactive) | -0.304 (inactive) | -1.09 (inactive) | 0.0061 (inactive) | 0.585 (inactive) | 0.4 (inactive) | 0.743 (inactive) | -1.07 | 0.202
C=C(CCCC)C(=O)CC[C@H](OC(=O)c1ccccc1-c1ccccc1C(=O)O)c1ccc(CO)o1 | 0.0743 | 0.418 | -0.862 | -0.0307 | 0.334 | -0.373 | -0.727 (inactive) | -0.658 | 0.063 | 1.09 (inactive) | 0.985 | 0.671 (inactive) | 0.319 (inactive) | -0.72 (inactive) | 0.497 (inactive) | 0.996 (inactive) | -0.154 (inactive) | 0.16 (inactive) | 0.64 | -0.154
C=CCN1C(=O)[C@]2(Cc3ccccc31)N=C(c1ccc(OCCCO)cc1)O[C@@H]2c1ccccc1 | -0.686 | -0.201 | -0.377 | -0.9 | -3.41 | -0.844 | 1.83 (inactive) | -1.11 | -0.672 | -2.13 (inactive) | -1.05 | -2.22 (inactive) | -1.48 (inactive) | -0.699 (inactive) | 0.134 (inactive) | 0.821 (inactive) | -1.3 (inactive) | -0.802 (inactive) | -1.33 | -0.0062
C=CCN1Cc2ccccc2C[C@@]2(COC(c3ccc(OCCCO)cc3)=N2)C1=O | 0.386 | 0.72 | 0.741 | -3.59 | -2.52 | 1.32 | 0.94 (inactive) | -0.988 | -2.19 | -1.56 (inactive) | 0.344 | -2.27 (inactive) | -8.12 (active) | -0.993 (inactive) | -0.127 (inactive) | 1.04 (inactive) | 1.32 (inactive) | 1.14 (inactive) | -4.61 | 0.236
CCCCC(=O)N(Cc1ccccc1F)[C@@H]1CC(C(=O)NCCO)=C[C@H](Oc2c(I)cc(CO)cc2OC)[C@H]1O | -0.435 | 1.65 | -0.765 | 0.364 | -1.7 | 0.197 | -0.916 (inactive) | -0.325 | -0.0648 | -0.873 (inactive) | -0.796 | -2.51 (inactive) | -0.137 (inactive) | -1.63 (inactive) | -0.447 (inactive) | 1.65 (inactive) | 0.754 (inactive) | 0.266 (inactive) | -0.0533 | 0.344
OCCCc1cc[n+](Cc2cccc(OC(F)(F)F)c2)cc1 | -0.0193 | 0.997 | -1.18 | 0.277 | -1.86 | 1.14 | -0.487 (inactive) | -0.0293 | -0.978 | 0.484 (inactive) | 0.887 | -1.08 (inactive) | 0.499 (inactive) | -3.59 (inactive) | 0.0898 (inactive) | 0.616 (inactive) | 0.453 (inactive) | 0.159 (inactive) | -0.326 | 0.337
C=CCOC(=O)[C@H]1[C@@H]2C(=O)O[C@@H](c3ccccc3)[C@@H](c3ccccc3)N2[C@@H](c2ccc(OCCOC(=O)[C@H]3C[C@H]4C(=O)N[C@@H](CCCC[N+](C)(C)C)C(=O)N4[C@H]3c3ccc(O)cc3)cc2)[C@]12C(=O)Nc1ccccc12 | 1.6 | 0.6 | 0.549 | 0.419 | 0.337 | -1.12 | 1.31 (inactive) | -0.456 | -0.0465 | 0.896 (inactive) | 0.767 | -2.24 (inactive) | 1.31 (inactive) | -2.24 (inactive) | -0.723 (inactive) | 0.0539 (inactive) | 0.402 (inactive) | 0.0612 (inactive) | 1.21 | 0.0325
O=C1C[C@@](C(=O)O)(c2ccc([N+](=O)[O-])cc2)[C@@H](c2ccc(CO)cc2I)N1C1CCCCC1 | 1.05 | 1.32 | 0.279 | -3.6 | -3.61 | 0.053 | -0.962 (inactive) | -0.826 | -1.86 | 0.597 (inactive) | 0.0536 | -5.06 (inactive) | -1.62 (inactive) | -1.68 (inactive) | 1.16 (inactive) | -1.01 (inactive) | 1.39 (inactive) | 0.466 (inactive) | -1.57 | -0.289
CN(C)CCCC[C@@H]1NC(=O)[C@@H]2C[C@H](C(=O)NCCCCCN)[C@H](c3ccc(O)cc3)N2C1=O | 0.635 | 0.177 | -0.0772 | 0.189 | -0.115 | 1.25 | 0.665 (inactive) | -0.286 | -0.592 | -0.475 (inactive) | -0.24 | -0.235 (inactive) | -0.507 (inactive) | -1.33 (inactive) | -0.0491 (inactive) | -0.361 (inactive) | 0.591 (inactive) | 1.09 (inactive) | -0.948 | -0.134
O=C1O[C@H](c2ccccc2)[C@H](c2ccccc2)N2[C@H]1[C@@H](C(=O)NC[C@H](O)c1ccccc1)[C@]1(C(=O)Nc3ccc(C#CC4=CCCCC4)cc31)[C@H]2c1ccc(O)cc1 | -1.06 | 1.72 | -1.25 | -3.18 | -3.47 | -2.78 | -0.683 (inactive) | -0.87 | -0.544 | 0.237 (inactive) | -0.654 | -0.48 (inactive) | -1.78 (inactive) | -2.16 (inactive) | 2.02 (inactive) | 1.62 (inactive) | 0.146 (inactive) | 0.165 (inactive) | -3.63 | -0.124
Cc1ccc(N2C(=O)c3ccccc3[C@@H](C(=O)NC(C)C)[C@@H]2c2ccc(CO)cc2)nc1 | -0.749 | -0.0953 | -0.617 | 0.385 | -0.526 | 0.199 | -0.286 (inactive) | 0.918 | -0.67 | 2.16 (inactive) | 1.48 | -1.69 (inactive) | 1.09 (inactive) | -0.309 (inactive) | 0.69 (inactive) | -0.434 (inactive) | 0.282 (inactive) | 0.375 (inactive) | 1.17 | 0.147

Source: PubChem BioAssay
